{"source": "paper PMC4336329", "about": "(PLoS ONE, 2015)", "note": "Out of some 310,000 compounds screened, about 2,200 (0.71%) showed an effect of 50% or more. Effects have a minus sign here. The sample as a whole holds a higher share of strong results than the screen did."}
{"molecular_target": "human ether-à-go-go-related gene (hERG) potassium channel (human, UniProt Q12809)", "sequence (Q12809 whole entry, looked up)": "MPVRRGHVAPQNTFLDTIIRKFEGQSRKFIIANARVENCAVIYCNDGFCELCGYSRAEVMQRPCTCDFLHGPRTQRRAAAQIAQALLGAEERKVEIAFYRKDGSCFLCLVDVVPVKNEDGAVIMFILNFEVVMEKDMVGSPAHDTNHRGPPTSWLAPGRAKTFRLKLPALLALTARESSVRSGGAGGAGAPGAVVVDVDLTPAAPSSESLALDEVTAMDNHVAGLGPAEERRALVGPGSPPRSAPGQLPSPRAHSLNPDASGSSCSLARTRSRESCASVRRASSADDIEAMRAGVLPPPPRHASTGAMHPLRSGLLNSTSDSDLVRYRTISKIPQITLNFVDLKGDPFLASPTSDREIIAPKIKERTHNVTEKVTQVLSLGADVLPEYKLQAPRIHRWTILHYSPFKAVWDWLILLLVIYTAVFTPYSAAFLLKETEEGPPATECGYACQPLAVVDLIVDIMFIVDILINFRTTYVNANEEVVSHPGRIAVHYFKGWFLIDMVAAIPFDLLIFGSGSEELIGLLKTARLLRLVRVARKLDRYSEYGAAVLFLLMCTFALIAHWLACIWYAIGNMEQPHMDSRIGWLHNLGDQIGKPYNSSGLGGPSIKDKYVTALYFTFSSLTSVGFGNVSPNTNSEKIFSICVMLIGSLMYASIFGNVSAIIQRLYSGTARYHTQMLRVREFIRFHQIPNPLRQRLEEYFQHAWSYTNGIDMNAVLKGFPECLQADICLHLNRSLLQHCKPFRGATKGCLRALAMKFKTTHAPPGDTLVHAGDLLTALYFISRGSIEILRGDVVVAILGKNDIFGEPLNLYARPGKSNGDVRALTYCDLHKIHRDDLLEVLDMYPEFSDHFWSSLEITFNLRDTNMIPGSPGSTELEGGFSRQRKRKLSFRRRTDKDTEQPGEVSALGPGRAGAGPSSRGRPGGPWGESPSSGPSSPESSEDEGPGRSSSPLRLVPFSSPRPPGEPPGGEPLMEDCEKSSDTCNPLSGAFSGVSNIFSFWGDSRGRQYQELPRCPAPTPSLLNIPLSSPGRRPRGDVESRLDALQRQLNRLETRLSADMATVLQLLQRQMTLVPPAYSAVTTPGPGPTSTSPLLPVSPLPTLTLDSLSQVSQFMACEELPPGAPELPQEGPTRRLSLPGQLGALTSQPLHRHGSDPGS", "test": "primary screen, population patch clamp on CHO cells stably expressing hERG; higher = less effect of the substance", "units": {"hERG current change (%, negative = inhibition) at 1uM": "%"}}
{"smiles": "COC(=O)c1ccc(NC(=O)CCN2CCOCC2)cc1", "hERG current change (%, negative = inhibition) at 1uM": 6.71}
{"smiles": "O=C(CN1CCN(C/C=C/c2ccccc2)CC1)NC(=O)NC1CCCCC1", "hERG current change (%, negative = inhibition) at 1uM": -69.7}
{"smiles": "COc1ccc(OC)c(CN2CCN(C(=O)Cc3ccccc3)CC2)c1.O=C(O)C(=O)O", "hERG current change (%, negative = inhibition) at 1uM": 17.6}
{"smiles": "COc1cc(CN2CCN(c3cccc(C)c3C)CC2)cc(Br)c1O", "hERG current change (%, negative = inhibition) at 1uM": 1.25}
{"smiles": "CCOc1ccc(/C=C(/NC(=O)c2ccc(Cl)cc2)C(=O)O)cc1OCC", "hERG current change (%, negative = inhibition) at 1uM": -4.42}
{"smiles": "CCC(=O)N(CC)c1nc(-c2cc(OC)ccc2OC)cs1", "hERG current change (%, negative = inhibition) at 1uM": 12.9}
{"smiles": "OC(COc1cccc2ccccc12)CN1CCN(c2ccc(Cl)cc2)CC1", "note": "(stereo not drawn)", "hERG current change (%, negative = inhibition) at 1uM": -1.91}
{"smiles": "CCOCCCNC(=S)Nc1cc(OCC)c(NC(=O)c2ccco2)cc1OCC", "hERG current change (%, negative = inhibition) at 1uM": 7.7}
{"smiles": "CCN(CC)S(=O)(=O)c1cc(C)ccc1NC(=S)Nc1cccnc1", "hERG current change (%, negative = inhibition) at 1uM": 3.41}
{"smiles": "Br.CC(C)(C)c1ccc(CN2C3=NCCCN3c3ccccc32)cc1", "hERG current change (%, negative = inhibition) at 1uM": -79.7}
{"smiles": "Cc1ccc(C(=O)ON=C2CCN(c3ccc([N+](=O)[O-])cc3)CC2)cc1", "hERG current change (%, negative = inhibition) at 1uM": -21.2}
{"smiles": "CCOC(=O)C1=C(CSc2nncn2C)NC(=O)NC1c1cc(OCC)ccc1OCC", "note": "(stereo not drawn)", "hERG current change (%, negative = inhibition) at 1uM": 5.34}
{"smiles": "C/C=C(/C)C(=O)OC1c2c(ccc3ccc(=O)oc23)OC(C)(C)C1OC(C)=O", "note": "(stereo not drawn)", "hERG current change (%, negative = inhibition) at 1uM": -36.9}
{"smiles": "CCOC(=O)C1(Cc2cccc(OC)c2)CCCN(Cc2nccn2CC)C1", "note": "(stereo not drawn)", "hERG current change (%, negative = inhibition) at 1uM": -13.5}
{"smiles": "CCOC(=O)N1CCN(Cc2cc(=O)oc3cc4c(cc23)CCC4)CC1", "hERG current change (%, negative = inhibition) at 1uM": -3.49}
{"smiles": "COc1ccccc1N1CCN(C(=O)c2cn(C)c3ccc(S(=O)(=O)N4CCOCC4)cc3c2=O)CC1", "hERG current change (%, negative = inhibition) at 1uM": 13.1}
{"smiles": "CSc1ccc(CN(C)CCc2ccccn2)cc1.O=C(O)C(=O)O", "hERG current change (%, negative = inhibition) at 1uM": -21.3}
{"smiles": "CSc1ccc(C(=O)C2CCCN(Cc3cnc(SC)nc3)C2)cc1", "note": "(stereo not drawn)", "hERG current change (%, negative = inhibition) at 1uM": -33.7}
{"smiles": "O=C(CCN1CCN(C/C=C/c2ccccc2)CC1)Nc1ccc(Cl)cc1", "hERG current change (%, negative = inhibition) at 1uM": -74.1}
{"smiles": "COc1ccc(C2CC(=O)n3c(nc4ccccc43)S2)cc1OC", "note": "(stereo not drawn)", "hERG current change (%, negative = inhibition) at 1uM": 12.9}
{"smiles": "COc1cccc(OCC(O)CN2CCC(Cc3ccccc3)CC2)c1.Cl", "note": "(stereo not drawn)", "hERG current change (%, negative = inhibition) at 1uM": -55.6}
{"smiles": "Cc1cc(C)cc(NC(=O)CCN2CCOCC2)c1", "hERG current change (%, negative = inhibition) at 1uM": 7.44}
{"smiles": "CCOc1ccc(CN2CCN(Cc3cccn3-c3ncccn3)CC2CCO)cc1", "note": "(stereo not drawn)", "hERG current change (%, negative = inhibition) at 1uM": -84}
{"smiles": "CC1=C(C(=O)Nc2cccc(C(=O)NCc3ccc(F)cc3)c2)SCCO1", "hERG current change (%, negative = inhibition) at 1uM": 15.3}
{"smiles": "COc1ccc(C(=O)c2coc3ccc(O)c(CN4CCCCC4)c23)cc1", "hERG current change (%, negative = inhibition) at 1uM": -61.4}
{"smiles": "CCn1c(SCC(=O)NCCc2ccccc2)nnc1C(C)C", "hERG current change (%, negative = inhibition) at 1uM": 12}
{"smiles": "Cc1nnc(C)c2c(C)n(C(C)c3ccccc3)c(C)c12", "note": "(stereo not drawn)", "hERG current change (%, negative = inhibition) at 1uM": -1.28}
{"smiles": "CCc1nc(SCC(=O)NCc2ccc(F)cc2)c2c(=O)n(C)c(=O)n(C)c2n1", "hERG current change (%, negative = inhibition) at 1uM": 11.2}
{"smiles": "CCOC(=O)CC1C(=O)NCCN1c1nc2c(C)cccn2c(=O)c1/C=C1\\SC(=S)N(C(C)CC)C1=O", "note": "(stereo not drawn)", "hERG current change (%, negative = inhibition) at 1uM": 9.18}
{"smiles": "C=CCn1c(SCC(=O)N(CC)C2CCS(=O)(=O)C2)nc2ccccc2c1=O", "note": "(stereo not drawn)", "hERG current change (%, negative = inhibition) at 1uM": -81.6}
{"smiles": "O=C(Nc1nc2ccccc2n1CCN1CCCCC1)c1ccco1", "hERG current change (%, negative = inhibition) at 1uM": -37.4}
{"smiles": "CCCNC(=O)CN(Cc1ccccc1F)S(=O)(=O)c1ccc(C)cc1", "hERG current change (%, negative = inhibition) at 1uM": 5.85}
{"smiles": "O=C(CN1C(=O)CCSc2ccccc21)Nc1ccc2c(c1)OCO2", "hERG current change (%, negative = inhibition) at 1uM": -4.53}
{"smiles": "CCN(CC1CCCN(CCc2cccc(OC)c2)C1)C(=O)c1ccc(COC)o1", "note": "(stereo not drawn)", "hERG current change (%, negative = inhibition) at 1uM": -51.1}
{"smiles": "O=S(=O)(c1ccc(Cl)cc1)N1CCC(O)(CN2CCN(Cc3ccccc3)CC2)CC1", "hERG current change (%, negative = inhibition) at 1uM": -75.6}
{"smiles": "CC(=O)Nc1ccc(S(=O)(=O)N2CCN(S(=O)(=O)c3ccccc3)CC2)cc1", "hERG current change (%, negative = inhibition) at 1uM": 10.1}
{"smiles": "Cc1cc(-c2nn(-c3ccccc3F)cc2CN2CCC(O)CC2)c(C)s1", "hERG current change (%, negative = inhibition) at 1uM": -0.852}
{"smiles": "COc1ccccc1N1CCN(CCCCOc2c(OC)cccc2OC)CC1.O=C(O)C(=O)O", "hERG current change (%, negative = inhibition) at 1uM": -38.6}
{"smiles": "C/C(=N\\NC(=O)c1ccccc1[N+](=O)[O-])c1ccc(Br)s1", "hERG current change (%, negative = inhibition) at 1uM": 14.7}
{"smiles": "CN1CCN(CC(O)COc2ccc(Cl)cc2)CC1.Cl", "note": "(stereo not drawn)", "hERG current change (%, negative = inhibition) at 1uM": -5.93}
{"smiles": "CCCCCCCN1C2=NCCN2c2ccccc21.Cl", "hERG current change (%, negative = inhibition) at 1uM": -60.7}
{"smiles": "CCOc1ccc(-c2c(C)n(-c3ccc(OCC)cc3)c3[n+]2CCCCC3)cc1.[O-][Cl+3]([O-])([O-])[O-]", "hERG current change (%, negative = inhibition) at 1uM": -50.8}
{"smiles": "O=C(NCCN1CCCCC1)c1cc(OCC(F)(F)F)ccc1OCC(F)(F)F", "hERG current change (%, negative = inhibition) at 1uM": -17.2}
{"smiles": "Cc1cc(=O)[nH]c2ccc(S(=O)(=O)NC3CCCCC3)cc12", "hERG current change (%, negative = inhibition) at 1uM": 7.42}
{"smiles": "O=C(/C=C/c1ccccc1)NC1CC2CCCC(C1)N2Cc1ccccc1", "note": "(stereo not drawn)", "hERG current change (%, negative = inhibition) at 1uM": -46.4}
{"smiles": "CNc1nnc(SCC(=O)N2c3ccccc3NC(=O)CC2C)s1", "note": "(stereo not drawn)", "hERG current change (%, negative = inhibition) at 1uM": 6.91}
{"smiles": "COc1cc(NC(=O)CN(C)C2CCCCC2)c(C)cc1[N+](=O)[O-]", "hERG current change (%, negative = inhibition) at 1uM": 6.09}
{"smiles": "Cc1ccc(S(=O)(=O)NCCC(=O)NNC(=O)c2ccccc2O)cc1C", "hERG current change (%, negative = inhibition) at 1uM": -9.68}
{"smiles": "CCOc1ccc(CN2CCN(Cc3ccc4cc(F)ccc4n3)CC2CCO)cc1", "note": "(stereo not drawn)", "hERG current change (%, negative = inhibition) at 1uM": -79.3}
{"smiles": "O=C(OCc1cccc(Cl)c1)c1cc([N+](=O)[O-])ccc1N1CCOCC1", "hERG current change (%, negative = inhibition) at 1uM": -5.04}
{"smiles": "CCOC(=O)C1(CCOc2ccccc2)CCN(Cc2ccc(C)o2)CC1", "hERG current change (%, negative = inhibition) at 1uM": -32.8}
{"smiles": "CCN(CC)CCNCc1ccc(Br)cc1OCC(=O)NCc1ccccc1.Cl", "hERG current change (%, negative = inhibition) at 1uM": -7.7}
{"smiles": "Cc1c(Cl)cccc1NC(=O)COc1ccc(S(=O)(=O)N2CCOCC2)cc1", "hERG current change (%, negative = inhibition) at 1uM": 3.86}
{"smiles": "O=C(CN1CCCCC1)Nc1cc(Cl)ccc1Cl", "hERG current change (%, negative = inhibition) at 1uM": -0.089}
{"smiles": "Cc1cc(C)cc(NC(=O)c2ccccc2NC(=O)CCC(=O)O)c1", "hERG current change (%, negative = inhibition) at 1uM": 7.41}
{"smiles": "O=C(Cc1cccs1)NCc1cccc(Cl)c1", "hERG current change (%, negative = inhibition) at 1uM": 9.08}
{"smiles": "CN(C)Cc1c(O)ccc2occ(C(=O)c3ccccc3)c12", "hERG current change (%, negative = inhibition) at 1uM": -16.4}
